According to PubChem BioAssay (NCATS):
Inconclusive results are not listed. Where a call stands in place of a potency, no number is given. Calls of active or inactive are those of the source. Calls come from the whole dose curve; as a rule, active = well fitted cell-killing curve with a large enough effect; inconclusive = small, poorly fitted or top-dose-only effect, or effect the other way; inactive = flat fitted curve, though single readings scatter.

Assays:
Test in all cases: Primary qHTS to identify gynecologic anti-cancer compounds using libraries of approved drugs and bioactive compounds (AID 1345084); note: nearly all actives have a fitted effect of over 55% in size
C33A = conditions: Gynecologic cancer cell panel viability, ATPlite luminescence, 48 h; series mostly up to 57.5 µM
How it was run: (§1)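 Measured: luminescence after ATPlite addition (15 min, RT). Exposure: 48 h, 37 C, 5% CO2.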

CAOV3 = conditions: Gynecologic cancer cell panel viability, ATPlite luminescence, 48 h; series mostly up to 57.5 µM
How it was run: as §1

CASKI = conditions: Gynecologic cancer cell panel viability, ATPlite luminescence, 48 h; series mostly up to 57.5 µM
How it was run: as §1

Es-2 = conditions: Gynecologic cancer cell panel viability, ATPlite luminescence, 48 h; series mostly up to 57.5 µM
How it was run: as §1

HeLa = conditions: Gynecologic cancer cell panel viability, ATPlite luminescence, 48 h; series mostly up to 57.5 µM
How it was run: as §1

JEG-3 = conditions: Gynecologic cancer cell panel viability, ATPlite luminescence, 48 h; series mostly up to 57.5 µM
How it was run: as §1

Hek293T = conditions: Gynecologic cancer cell panel viability, ATPlite luminescence, 48 h, control line for the selectivity index; series mostly up to 57.5 µM
How it was run: as §1

OV90 = conditions: Gynecologic cancer cell panel viability, ATPlite luminescence, 48 h; series mostly up to 57.5 µM
How it was run: as §1
Potency is the fitted concentration of half-maximal effect.

| SMILES | Potency (C33A) | Potency (CAOV3) | Potency (CASKI) | Potency (Es-2) | Potency (HeLa) | Potency (JEG-3) | Potency (Hek293T) | Potency (OV90) |
| --- | --- | --- | --- | --- | --- | --- | --- | --- |
| C[C@@H]1CCCN1CCc1cc2cc(-c3ccc(C#N)cc3)ccc2o1 | inactive | inactive | inactive | inactive | inactive | inactive |  |  |
| CC(C)C[C@H](CO)Nc1nc(S[C@@H](C)c2ccccc2)nc2nc(N)sc12 | inactive | inactive | inactive | inactive | inactive |  | inactive | inactive |
| CC(C)OC(=O)N1CCC(Oc2ncnc3c2cnn3-c2ccc(S(C)(=O)=O)cc2F)CC1 | inactive | inactive | inactive | inactive | inactive | inactive |  | inactive |
| COc1ccc2[nH]c(=O)c3c(c2c1)OC(C)(C)C=C3 | inactive | inactive | inactive | inactive | inactive | inactive |  | inactive |
| O=C(NO)c1ccc(CC(=O)N(CCO)c2ccccc2)cc1 | inactive | inactive | inactive | inactive | inactive |  | inactive | inactive |
| CC(=O)C1(C)CCC2C3C=C(C)C4=CC(=O)CCC4(C)C3CCC21C (stereo not given) | inactive | inactive | inactive | inactive | 14.1 µM (active) | inactive |  | inactive |
| Fc1ccc(N2CCCCC2)c(NC(=S)c2ccncc2)c1 | inactive | inactive | inactive | inactive | inactive | inactive |  | inactive |
| CN1CCN(S(=O)(=O)c2ccc(-c3cnc(N)c(C(=O)Nc4cccnc4)n3)cc2)CC1 | inactive | inactive | inactive | inactive | inactive |  | inactive | inactive |
| C=C1C(=O)O[C@@H]2/C=C(\C)CC/C=C(\C)CC[C@@H]12 | inactive | inactive | inactive | inactive | inactive |  | inactive | inactive |
| COC1CCN(c2cccc(-c3cc(NC(C)=O)nc(-n4nc(C)cc4C)n3)n2)CC1 | inactive | inactive | inactive | inactive | inactive | inactive | inactive | inactive |
| C[C@H]1CO[C@@H]2Cn3cc(C(=O)NCc4ccc(F)cc4F)c(=O)c(O)c3C(=O)N12 | inactive | inactive | inactive | inactive | inactive |  | inactive | inactive |
| CCOC(=O)C1=Cc2ccc(C(F)(F)C(F)(F)F)cc2N=C(N)C1 | inactive | inactive | inactive | inactive | inactive |  | inactive | inactive |
| COc1ccc2nc(-c3cc(OC)c(OC)c(OC)c3)cc(C(=O)NCC(=O)Nc3ccc(C(C)=O)cc3)c2c1 | inactive | inactive | inactive | inactive | inactive |  | inactive | inactive |
| NC(=O)N1CCC(CC(=O)N2CCC(C3c4ncc(Br)cc4CCc4cc(Cl)cc(Br)c43)CC2)CC1 (stereo not given) | inactive | inactive | inactive | inactive | inactive | inactive |  |  |
| C=C1CC[C@@H](O)[C@]2(C)C[C@H]3OC(=O)C(=C)[C@H]3CC12 (stereo not given in full) | inactive | inactive | inactive | inactive | inactive | inactive |  | inactive |
| COc1nc2ccc(Br)cc2cc1[C@@H](c1ccccc1)[C@@](O)(CCN(C)C)c1cccc2ccccc12 | inactive | inactive | inactive | inactive | inactive | inactive |  | inactive |
| CC(=O)OC1CCC2(C)C(CCC3(C)C2CC=C2C4C(C)C(C)CCC4(C)CCC23C)C1(C)C(=O)O (stereo not given) | inactive | inactive | inactive | inactive | inactive |  | inactive | inactive |

| SMILES | Potency (C33A) | Potency (CAOV3) | Potency (CASKI) | Potency (Es-2) | Potency (HeLa) | Potency (JEG-3) | Potency (Hek293T) | Potency (OV90) |
| --- | --- | --- | --- | --- | --- | --- | --- | --- |
| COc1ccc2c(NC(=O)Nc3cccc(C(F)(F)F)n3)ccnc2c1 | inactive | inactive | inactive | inactive | inactive |  | inactive | inactive |
| O=C(NCCO)c1cccc(-c2cc(Nc3ccc(OC(F)(F)F)cc3)ncn2)c1 | inactive | inactive | inactive | inactive | inactive | inactive |  | inactive |
| CN(C)C(=O)Nc1cccc(-c2ccc(N(C)C)cc2)c1 | inactive | inactive | inactive | inactive | inactive | inactive |  | inactive |
| NC(=O)C1=CC2C3C=CC2C(OC3=O)O1 (stereo not given) | inactive | inactive | inactive | inactive | inactive |  | inactive | inactive |
| CCCc1ccc(OCC(=O)N(Cc2nc(-c3cccnc3)no2)C(C)C)cc1 | inactive | inactive | inactive | inactive | inactive | inactive |  | inactive |
| C=C1CC2[C@@]3(C)C=CC(=O)C(C)(C)C3=C(O)C(=O)[C@@]2(C)C2(C(=O)OC)C(=O)C(C)OC(=O)[C@@]12C (stereo not given in full) | inactive | inactive | inactive | inactive |  | inactive |  |  |
| O=C(N[C@@H]1CCCc2c1cnn2-c1ccc(F)cc1F)c1ccccn1 | inactive | inactive | inactive | inactive | inactive |  |  | inactive |
| NC(=O)c1ccccc1Nc1ccnc(Nc2cccc(O)c2)n1 | inactive | 8.91 µM (active) | 12.6 µM (active) |  | 3.16 µM (active) |  |  |  |
| C=C1/C(=C/C=C2\CCC[C@]3(C)[C@@H]([C@@H](C)OCCC(O)(CC)CC)CC[C@@H]23)C[C@@H](O)C[C@@H]1O | inactive | inactive | inactive | inactive | inactive |  |  | inactive |
| Cc1cc2c(F)c(Oc3ncnn4cc(OCC(C)OC(=O)C(C)N)c(C)c34)ccc2[nH]1 (stereo not given) | inactive | inactive | inactive | inactive |  |  |  | inactive |
| C=C1C(=O)O[C@@H]2/C=C(\C)CC/C=C(/C=O)[C@H](OC)[C@@H](OC(=O)C(C)C)[C@@H]12 | inactive | inactive | inactive |  | inactive | inactive |  |  |
| CC[C@@H](C)[C@@H]1OC2(C=C[C@H]1C)C[C@@H]1C[C@H](C/C=C(\C)[C@H](O[C@H]3C[C@H](OC)[C@H](O[C@H]4C[C@H](OC)[C@H](NC(C)=O)[C@H](C)O4)[C@H](C)O3)[C@H](C)/C=C/C=C3\CO[C@H]4[C@H](O)C(C)=C[C@@H](C(=O)O1)[C@@]34O)O2 (stereo not given in full) | inactive | inactive | inactive | inactive |  |  |  | inactive |
| Cc1c(C(=O)Nc2ccc(N3CCC(N4CCOCC4)CC3)c(C#N)c2)cnn1-c1ccc(Cl)cc1 | 0.891 µM (active) | inactive | inactive |  | inactive | 0.794 µM (active) |  |  |
| O=C(NCCCNc1nc(Nc2cccc(CN3CCOCC3)c2)ncc1C1CC1)C1CCC1 | inactive | 11.2 µM (active) | inactive | inactive |  | inactive | inactive | inactive |
| C=C(C(=O)O[C@H]1C/C(C)=C/CC/C(CO)=C/[C@H]2OC(=O)C(=C)[C@H]12)C(O)CO (stereo not given in full) | inactive | inactive | inactive |  | inactive |  | inactive | inactive |
| O=C(NCCN1CCOCC1)c1cc2c(Oc3ccc(NC(=O)C4(C(=O)Nc5ccc(F)cc5)CC4)cc3)ccnc2[nH]1 | inactive | inactive | inactive |  | inactive | inactive | inactive |  |
| CS(=O)(=O)Nc1ccc2oc3c(OC(F)F)ccc(C(=O)Nc4c(Cl)cncc4Cl)c3c2c1 | inactive | inactive | inactive | inactive |  | inactive | inactive | inactive |
